# Assay results published in PubChem BioAssay AID1508633 (National Center for Advancing Translational Sciences (NCATS), 2021).
# Inconclusive results are not listed. Calls of active or inactive are those of the source. The call rests on the fitted dose curve; in most records, active means well fitted inhibition curve with a large enough effect; inconclusive means small, poorly fitted or top-dose-only effect; inactive means no such curve, though single readings can be large or run the other way.
# Test system: zebrafish ABCB5 (Abcb5) multidrug transporter
# Assay: qHTS for characterization and localization of zebrafish homologs of the human ABCB1 multidrug transporter: ABCB5 transfected cells
# Settings: CellTiter-Glo luminescence viability, 72 h
# Excerpt: The zebrafish has emerged as a potential model to study the blood-brain barrier (BBB) given its similarities with mammalian systems. However, little information has been available with regard to homologous ATP-binding cassette transporters expressed at the zebrafish BBB. Two transporters that are highly expressed at the human BBB are P-glycoprotein (P-gp, encoded by the ABCB1 gene) and ABCG2 (encoded by the ABCG2 gene). In this study, we focus on characterization of P-gp homologs in the zebrafish, which has two genes that are homologous to human ABCB1 - abcb4 and abcb5. We generated stably-transfected cell lines to determine their substrate specificities. […] Zebrafish abcb4 also colocalized with claudin 5 expression in brain endothelial cells.
# A high-throughput screen was performed as previously described on empty vector transfected cells, P-gp-overexpressing MDR-19 cells and cells transfected with full-length zebrafish abcb4 (ZF Abcb4) or abcb5 (ZF Abcb5). Briefly, cells were plated into 1536-well plates at a density of 500 cells/well in 5 uL media. […] CellTiter-Glo reagent (Promega) was dispensed into the wells, incubated for 5 min and luminescence was read on a ViewLux instrument (Perkin-Elmer). […]
row,SMILES,Potency
1,C[C@@H]1[C@@H](CC(C[C@H]2O[C@@H]3O[C@]4(C)CC[C@@H]5[C@H](C)CC[C@@H]([C@H]2C)[C@@]35OO4)C[S+](=O)([O-])c2ccc(COC(=O)N(C)C)cc2)O[C@@H]2O[C@]3(C)CC[C@H]4[C@H](C)CC[C@@H]1[C@@]24OO3 (some centres not stated),590 nM (active)
2,C=CCON=C(C[C@H]1O[C@@H]2O[C@]3(C)CC[C@@H]4[C@H](C)CC[C@@H]([C@H]1C)[C@@]24OO3)[C@H]1O[C@@H]2O[C@]3(C)CC[C@H]4[C@H](C)CC[C@@H]([C@@H]1C)[C@@]24OO3,526 nM (active)
